# Assay outcomes (PubChem)
# Pf growth 48h: Primary qHTS for delayed death inhibitors of the malarial parasite plastid, 48 hour incubation; P. falciparum luciferase growth in erythrocytes, 48 h; Potency, µM (highest dose often 28.7 µM), inactives show at the top dose activity change, negative = inhibition, actives largely listed as inhibitors; 310,000 tested, 5.9% active; note: potency is the fitted concentration of half-maximal effect; % is set by controls: 0 for no effect and ±100 for the full control effect
#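 In quantitative HTS format, infected erythrocytes bearing luciferase-reporter parasites were treated for a single generation at 37 C. Luminescence after adding detection reagent served as the growth measure.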
# Pf growth 96h: Primary qHTS for delayed death inhibitors of the malarial parasite plastid, 96 hour incubation | P. falciparum luciferase reporter growth, 96 h | Potency, µM (series often up to 28.7 µM), for inactives: at the highest dose activity change, negative = inhibition, usual class: inhibitors | 320,000 tested, 6.9% active; note: potency is the fitted concentration of half-maximal effect; % is set by controls: 0 for no effect and ±100 for the full control effect
#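 Readout is luminescence from an integrated firefly luciferase in P. falciparum. Red cells, 2% hematocrit and 0.05% parasitemia final, were cultured with compound through two parasite generations (96 hours) at 37 C, 5% CO2.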
# SARS PLpro yeast-1: qHTS of Yeast-based Assay for SARS-CoV PLP; AID 485353, 2010; 330,000 tested, 0.19% active; Potency, µM (top dose mostly 32.9 µM), without a hit: top-dose activity, positive = growth rescue, usual class: activators; S. cerevisiae expressing SARS-CoV PLpro, growth rescue; calls by dose curve; note: potency is the fitted concentration of half-maximal effect; 0% is about no effect; nearly all actives have a fitted effect of over 55% in size
# AmpC inh no detg: qHTS Inhibitors of AmpC Beta-Lactamase (assay without detergent) | P00811 | 330,000 tested, 0.52% active | Potency, µM (highest dose often 57.1 µM), inactives show at the top dose activity change, negative = inhibition, hits mostly inhibitors | AmpC nitrocefin hydrolysis, absorbance 480 nm, 0.0001% Triton;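 note: potency is the fitted concentration of half-maximal effect; plate controls were no compound for no effect and no enzyme for full effect; nearly all actives have a fitted effect of over 20% in size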
# Target sequence (P00811 whole entry, looked up): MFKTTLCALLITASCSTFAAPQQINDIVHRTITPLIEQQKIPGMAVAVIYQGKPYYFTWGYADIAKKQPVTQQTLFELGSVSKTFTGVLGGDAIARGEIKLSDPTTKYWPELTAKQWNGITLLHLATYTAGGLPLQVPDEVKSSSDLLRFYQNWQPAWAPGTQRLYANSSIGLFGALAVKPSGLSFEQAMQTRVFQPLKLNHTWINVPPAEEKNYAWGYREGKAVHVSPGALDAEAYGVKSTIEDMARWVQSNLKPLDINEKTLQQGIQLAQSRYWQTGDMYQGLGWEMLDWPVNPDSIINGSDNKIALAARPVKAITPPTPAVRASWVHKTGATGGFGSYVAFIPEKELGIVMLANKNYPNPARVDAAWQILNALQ
#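 20 mM phosphate pH 7.0 + 0.01% (detergent screen) or 0.0001% Triton X-100; 5.3 nM AmpC reagent; cpd preinc 15 min RT; nitrocefin (800 uM stock) to start; A480 q20 s × 4 min; Activity was normalised to no-enzyme and no-compound control wells.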
# Sm TGR block: qHTS Assay for the Inhibitors of Schistosoma Mansoni Peroxiredoxins; Schistosoma mansoni thioredoxin glutathione reductase (TGR), Q962Y6; purified TGR, DTNB reduction, TNB absorbance 405 nm; Potency, µM (top dose mostly 114 µM), for inactives: at the highest dose activity change, negative = inhibition, most hits filed as inhibitors; 360,000 tested, 3% active; note: potency is the fitted concentration of half-maximal effect; % is set by controls: 0 for no effect and ±100 for the full control effect; nearly all actives have a fitted effect of over 60% in size
#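 TGR 20 nM + NADPH 100 uM (dispensed conc.), cpd preinc 15 min RT; start with NADPH (500 uM addition) then DTNB (15 mM addition). Kinetic TNB absorbance, 405 nm filter. Four-parameter Hill fit across titration.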
# AmpC inh detg: qHTS Inhibitors of AmpC Beta-Lactamase (assay with detergent); AmpC hydrolysis of nitrocefin, absorbance 480 nm, 0.01% Triton; P00811; 370,000 tested, 0.041% active; Potency, µM (series often up to 114 µM), for inactives: at the top dose activity change, negative = inhibition, most hits filed as inhibitors;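 note: potency is the fitted concentration of half-maximal effect; 0% = no-compound wells and -100% = no-enzyme wells; nearly all actives have a fitted effect of over 25% in size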
#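 AmpC (5.3 nM in the dispensed reagent) in 20 mM phosphate pH 7.0 with 0.01% (detergent screen) or 0.0001% Triton X-100 was preincubated with compounds for 15 min at room temperature. Nitrocefin was then added from an 800 uM solution, and hydrolysis was followed at 480 nm.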
# SARS PLpro yeast-2: qHTS of Yeast-based Assay for SARS-CoV PLP: Hit Validation. shares compounds with SARS PLpro yeast-1. yeast expressing SARS-CoV PLpro, growth phenotype rescue. calls only. 1,000 tested, 19% active. AID 652038, 2013; call rule not given here
# CLK4 ADP-Glo: Confirmaiton Assay for Inhibitors of CDC-like Kinase 4 (ADP-Glo Assay); shares compounds with Pf growth 48h; recombinant Clk4, RS peptide, ADP-Glo luminescence; Potency, µM (doses to about 80 µM), without a hit: at the top dose activity, negative = inhibition, hits mostly inhibitors; 65 tested, 80% active; AID 1969, 2009
# CLK4 ADP FP: Confirmation Assay for Inhibitors of CDC-like Kinase 4 (ADP-FP Assay); 65 tested, 70% active; Potency, µM (highest dose often 80 µM), inactives show top-dose activity, negative = inhibition, actives largely listed as inhibitors; shares compounds with Pf growth 48h; recombinant Clk4, ADP Transcreener FP, RS peptide
# Starred values were filed as active, the others as inactive; i = inactive; ? = inconclusive; / = no result given; + = active, no number; ! = not active in a repeat; [ ] = remark or other dose. An excerpt weighted towards active compounds, which were near 12% of everything screened. Unless noted, calls come from the whole dose curve; as a rule, active = well fitted curve in the direction sought with a large enough effect; inconclusive = small, poorly fitted or top-dose-only effect, or another doubt; inactive = no such curve, though single readings can be large; an effect the other way counts as inactive or inconclusive.
SMILES,Pf growth 48h,Pf growth 96h,SARS PLpro yeast-1,AmpC inh no detg,Sm TGR block,AmpC inh detg,CLK4 ADP-Glo,CLK4 ADP FP,others
Cc1ccccc1-c1nc(CN2CCC(C(=O)NCc3ccc(F)cc3)CC2)c(C)o1,/,/,/,/,-3%,-4%,/,/,
O=S(=O)(c1ccc(OCC(O)CN2CCN(c3ccccc3)CC2)cc1)N1CCOCC1 (centres undefined),-14%,6%[5.75 µM],?,59%,-6%,-3%,/,/,SARS PLpro yeast-2=i
Cn1ccc2cc(-c3ccc4ncnc(NCc5cccs5)c4c3)ccc21,2.9µM*,5.2µM*,-11%,-14%,-4%,-9%,14µM*,?,
CCN(c1cccc(C)c1)S(=O)(=O)c1cccc(C(=O)O)c1,/,30%,?,-13%,0%,1%,/,/,SARS PLpro yeast-2=i
C(=N\Nc1nncc2ccccc12)/c1ccccn1,0.83µM*,?,13µM*,-5%,-6%,-7%,/,/,SARS PLpro yeast-2=i
Cc1oc2cc(OCc3cnn(-c4ccccc4)c3)ccc2c(=O)c1Oc1ccccc1F,-20%,-15%,2.5µM*,-34%,2%,?,/,/,SARS PLpro yeast-2=i
COc1cccc(C2=NN(S(C)(=O)=O)C(c3cn(-c4ccccc4)nc3-c3cccs3)C2)c1 (centres undefined),/,/,/,/,-11%,0%,/,/,
c1nc(NCc2ccc3c(c2)OCO3)c2cc(-c3ccoc3)ccc2n1,?,?,1%,-35%,-10%,?,0.71µM*,0.89µM*,
Cc1c(C(=O)C(=O)N2c3ccccc3CC2C)c2ccccc2n1C (centres undefined),?,?,-7%,0%,1%,-3%,/,/,
c1cncc(CNc2ncnc3ccc(-c4cccnc4)cc23)c1,?,?,5%,-19%,3%,?,7.9µM*,13µM*,
COc1cccc(-c2ccc3ncnc(NCc4cccc(F)c4)c3c2)c1,6.6µM*,3.7µM*,8.9µM*,-5%,0%,?,0.63µM*,0.89µM*,
COc1ccc(C(=O)NNC(=O)Cc2ccc([N+](=O)[O-])cc2)cc1,29%,-3%,-12%,-27%,5%,-8%,/,/,
COc1cccc(-c2ccc3ncnc(NCc4cccs4)c3c2)c1,9.3µM*,4.1µM*,7.1µM*!,?,9%,?,1µM*,1.1µM*,SARS PLpro yeast-2=i
Cc1cnc(CN(C)Cc2c(C(=O)N3CCc4ccccc4C3)nc3ccc(Cl)cn23)[nH]1,0%,34%,-1%,57%,0%,2%,/,/,
CCCn1c(N)c(C(=O)COC(=O)/C=C/c2ccc(OC(F)F)c(OC)c2)c(=O)[nH]c1=O,/,/,5%,1%,/,/,/,/,
COc1ccc(CNC(=O)c2c(C)nc3ccccn23)cc1,-11%,?,-9%,-6%,0%,-11%,/,/,
C=CCn1c(SCC(=O)Nc2cc(C)on2)nc2c([nH]c3ccccc32)c1=O,91%,30%,?,-15%,-2%,1%,/,/,SARS PLpro yeast-2=i
c1cncc(-c2ccc3ncnc(NCc4ccc5c(c4)OCO5)c3c2)c1,?,?,4%,-48%,5%,?,7.1µM*,11µM*,SARS PLpro yeast-2=i
CCc1ccc(NC(=O)c2ccc(OC)c([N+](=O)[O-])c2)cc1,24%,?,?,-2%,-8%,-1%,/,/,SARS PLpro yeast-2=i
Cc1ccccc1N1CCN(S(=O)(=O)c2nnc(NC(=O)c3ccc(C(C)C)cc3)s2)CC1,/,/,/,/,-1%,18%,/,/,
CCOc1ccc(S(=O)(=O)NCCC(=O)NCCOc2ccccc2)cc1,?,-6%,?,-11%,-9%,-10%,/,/,SARS PLpro yeast-2=i
Cn1ccc2cc(-c3ccc4ncnc(NCc5cccc(F)c5)c4c3)ccc21,8.3µM*,3.7µM*,-1%,-27%,2%,-14%,?,?,
CCCNC(=O)c1ccc2snnc2c1,38%,?,14%,-21%,-3%,-5%,/,/,
c1cncc(CNc2ncnc3ccc(-c4ccc5c(c4)OCCO5)cc23)c1,17%,4%,6%,-29%,-7%,-7%,0.4µM*,0.71µM*,
COc1cccc(-c2ccc3ncnc(NCc4cccc(C)c4)c3c2)c1,6.6µM*,3.7µM*,?,-9%,11%,?,1.3µM*,1.8µM*,
SMILES,Pf growth 48h,Pf growth 96h,SARS PLpro yeast-1,AmpC inh no detg,Sm TGR block,AmpC inh detg,CLK4 ADP-Glo,CLK4 ADP FP,others
Clc1ccccc1-c1ccc2ncnc(NCc3cccnc3)c2c1,-5%,?,6%,-13%,0%,-3%,13µM*,?,
O=C(CN1CCN(c2ncccn2)CC1)Nc1ccccc1-n1cccc1,?,12%,14µM*,61%,-5%,2%,/,/,SARS PLpro yeast-2=i
Cc1nn(CC(=O)NCc2cccc3ccccc23)c(=O)c2ccccc12,4%,-2%,-1%,-2%,5%,1%,/,/,
c1cncc(-c2ccc3ncnc(NCc4cccs4)c3c2)c1,?,9.3µM*,0%,-29%,1%,-17%,3.2µM*,7.1µM*,
O=C(OCC(=O)N1CCN(c2ccccc2)CC1)c1cccc(Cl)c1,8%,?,?,-1%,-1%,4%,/,/,SARS PLpro yeast-2=i
COc1ccccc1C(=O)NCC(=O)OC(C)C(=O)NC(=O)NC1CCCCC1 (centres undefined),/,46%,?,19%,-9%,1%,/,/,SARS PLpro yeast-2=i
COc1ccc(C2OC(=O)c3ccccc3S2)cc1 (centres undefined),8%,10%,?,-27%,-1%,?,/,/,SARS PLpro yeast-2=i
Cn1ccc2cc(-c3ccc4ncnc(NCc5cccnc5)c4c3)ccc21,1.9µM*,2.6µM*,-17%,3%,-1%,?,10µM*,14µM*,
CCc1nnc(SCC(=O)Nc2cc(Cl)c(OC)cc2OC)c2cc3oc(C)cc3n12,/,/,/,/,2%,22%,/,/,
Clc1cccc(-c2ccc3ncnc(NCc4cccnc4)c3c2)c1,?,13µM*,-1%,38%,-4%,-9%,4.5µM*,?,
